Laboratory results: the supplement of paper PMC12645437, “Orthogonal IMiD-Degron Pairs Induce Selective Protein Degradation in Cells” (ACS Chemical Biology, 2025)
Whole data set: some 8,300 sequences, median “log2 fold change of degron read counts, EGFP-low vs EGFP+ sorted cells (limma voom), compound-induced degradation” near -1.1, cut for the highest 2% near 3.2. This excerpt belongs to a sample that is enriched for the highest values.

T1: CRBN, Q96SW2
T1 chain: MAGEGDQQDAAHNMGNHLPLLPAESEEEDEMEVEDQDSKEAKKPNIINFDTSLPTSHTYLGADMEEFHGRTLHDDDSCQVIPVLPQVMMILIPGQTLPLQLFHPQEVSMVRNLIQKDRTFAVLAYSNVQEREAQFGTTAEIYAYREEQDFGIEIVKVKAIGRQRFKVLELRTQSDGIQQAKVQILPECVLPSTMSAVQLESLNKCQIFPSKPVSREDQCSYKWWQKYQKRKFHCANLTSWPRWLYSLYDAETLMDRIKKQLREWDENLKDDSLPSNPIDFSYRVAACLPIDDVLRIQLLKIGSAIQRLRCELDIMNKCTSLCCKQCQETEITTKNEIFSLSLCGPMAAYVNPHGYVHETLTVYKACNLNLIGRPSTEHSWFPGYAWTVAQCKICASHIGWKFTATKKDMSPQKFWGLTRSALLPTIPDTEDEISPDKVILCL

B1: 46F_47L_49P_50V_52G_53A_54H_55F_67L_, Q9UKT9 (peptide)
chain: FLCPVCGAHFTQKGNLLRHIKL
B2: 46L_47V_49E_50I_52G_53F_54P_55C_67L_, Q9UKT9 (peptide)
chain: LVCEICGFPCTQKGNLLRHIKL
B3: 46F_47V_49P_50I_52G_53R_54I_55F_67L_, Q9UKT9 (peptide)
chain: FVCPICGRIFTQKGNLLRHIKL
B4: 46F_47Q_49P_50I_52G_53H_54T_55F_67L_, Q9UKT9 (peptide)
chain: FQCPICGHTFTQKGNLLRHIKL
B5: 46F_47R_49E_50V_52G_53A_54N_55F_67L_, Q9UKT9 (peptide)
chain: FRCEVCGANFTQKGNLLRHIKL
B6: 46F_47H_49P_50V_52G_53A_54D_55F_67L_, Q9UKT9 (peptide)
chain: FHCPVCGADFTQKGNLLRHIKL
B7: 46F_47V_49P_50I_52G_53R_54N_55F_67L_, Q9UKT9 (peptide)
chain: FVCPICGRNFTQKGNLLRHIKL
B8: 46F_47D_49N_50I_52G_53A_54G_55F_67L_, Q9UKT9 (peptide)
chain: FDCNICGAGFTQKGNLLRHIKL
B9: 46F_47G_49N_50Q_52G_53R_54Q_55F_67L_, Q9UKT9 (peptide)
chain: FGCNQCGRQFTQKGNLLRHIKL
B10: 46F_47E_49N_50Q_52G_53A_54Q_55F_67L_, Q9UKT9 (peptide)
chain: FECNQCGAQFTQKGNLLRHIKL
B11: 46F_47S_49E_50V_52G_53A_54V_55F_67L_, Q9UKT9 (peptide)
chain: FSCEVCGAVFTQKGNLLRHIKL
B12: 46F_47D_49E_50V_52G_53A_54V_55F_67L_, Q9UKT9 (peptide)
chain: FDCEVCGAVFTQKGNLLRHIKL
B13: 46F_47C_49E_50V_52G_53A_54V_55F_67L_, Q9UKT9 (peptide)
chain: FCCEVCGAVFTQKGNLLRHIKL
B14: 46F_47H_49E_50V_52G_53A_54V_55F_67L_, Q9UKT9 (peptide)
chain: FHCEVCGAVFTQKGNLLRHIKL
B15: 46F_47K_49E_50V_52G_53A_54V_55F_67L_, Q9UKT9 (peptide)
chain: FKCEVCGAVFTQKGNLLRHIKL
B16: 46F_47A_49E_50V_52G_53A_54V_55F_67L_, Q9UKT9 (peptide)
chain: FACEVCGAVFTQKGNLLRHIKL
B17: 46F_47Q_49E_50V_52G_53A_54V_55F_67L_, Q9UKT9 (peptide)
chain: FQCEVCGAVFTQKGNLLRHIKL
B18: 46F_47V_49E_50V_52G_53A_54V_55F_67L_, Q9UKT9 (peptide)
chain: FVCEVCGAVFTQKGNLLRHIKL
B19: 46F_47T_49E_50V_52G_53A_54V_55F_67L_, Q9UKT9 (peptide)
chain: FTCEVCGAVFTQKGNLLRHIKL
B20: 46F_47F_49E_50V_52G_53A_54V_55F_67L_, Q9UKT9 (peptide)
chain: FFCEVCGAVFTQKGNLLRHIKL
B21: 46F_47L_49E_50V_52G_53A_54V_55F_67L_, Q9UKT9 (peptide)
chain: FLCEVCGAVFTQKGNLLRHIKL
B22: 46F_47W_49E_50V_52G_53A_54V_55F_67L_, Q9UKT9 (peptide)
chain: FWCEVCGAVFTQKGNLLRHIKL
B23: 46F_47R_49S_50V_52G_53H_54R_55F_67L_, Q9UKT9 (peptide)
chain: FRCSVCGHRFTQKGNLLRHIKL
B24: 46F_47Y_49N_50Q_52G_53H_54G_55F_67L_, Q9UKT9 (peptide)
chain: FYCNQCGHGFTQKGNLLRHIKL
B25: 46F_47N_49D_50V_52G_53A_54I_55F_67L_, Q9UKT9 (peptide)
chain: FNCDVCGAIFTQKGNLLRHIKL
B26: 46F_47W_49E_50Q_52G_53A_54K_55F_67L_, Q9UKT9 (peptide)
chain: FWCEQCGAKFTQKGNLLRHIKL
B27: 46L_47M_49N_50Q_52G_53F_54M_55C_67L_, Q9UKT9 (peptide)
chain: LMCNQCGFMCTQKGNLLRHIKL
B28: 46F_47S_49D_50V_52G_53A_54T_55F_67L_, Q9UKT9 (peptide)
chain: FSCDVCGATFTQKGNLLRHIKL

Biological target: T1, CRBN, Q96SW2
Assay: log2 fold change of degron read counts, EGFP-low vs EGFP+ sorted cells (limma voom), compound-induced degradation; higher = more compound-induced degradation of the degron-EGFP fusion; degrons are variants of IKZF1/3 zinc finger 2; compound dose not given here
Conditions: Jurkat, 18 h
[1] = compound: compound 19 (5-tert-butyl-thalidomide)
[2] = compound: compound 22 (5-morpholino-thalidomide)
[3] = compound: compound 33 (diphenyl IMiD analogue)
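Also: pooled lentiviral library of zinc finger degron-EGFP fusions in mCherry-positive Jurkat cells, FACS-sorted after compound exposure, with degron abundance counted by next-generation sequencing.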

Row | Sequence | log2 fold change of degron read counts [1] | log2 fold change of degron read counts [2] | log2 fold change of degron read counts [3] | log2 fold change of degron read counts (compound: thalidomide)
1 | B1 | -0.298 | -0.793 | 1.34 | 0.943
2 | B2 | -1.74 | -0.966 | -1.5 | -0.424
3 | B3 | -1.17 | -0.629 | 1.04 | 1.32
4 | B4 | -2.53 | -2.01 | -1.64 | 0.116
5 | B5 | -1.19 | -1.18 | 1.07 | 0.852
6 | B6 | -0.685 | -1.25 | 0.492 | -1.46
7 | B7 | -1.5 | 0.0165 | -0.308 | 1.47
8 | B8 | -0.56 | -1.59 | -0.734 | -0.131
9 | B9 | -1.78 | -3.61 | -1.87 | -1.99
10 | B10 | -3.22 | -3.17 | -2.23 | -1.78
11 | B11 | 2.19 | 1.99 | 2.31 | 0.741
12 | B12 | -0.0916 | -0.965 | 0.432 | 0.0687
13 | B13 | 1.18 | 1.8 | 2.68 | 1.79
14 | B14 | 0.991 | 1.24 | 1.22 | -0.292
15 | B15 | -2.3 | -3.46 | -2.84 | -1.47
16 | B16 | 3.24 | 2.04 | 1.3 | 0.155
17 | B17 | -0.43 | 2.76 | 2.39 | 3.71
18 | B18 | -0.567 | 1.18 | 2.1 | 2.01
19 | B19 | -0.209 | 1.43 | 1.81 | 2.36
20 | B20 | 2.87 | 3.44 | 1.92 | 1.04
21 | B21 | -1.19 | -1.32 | 0.896 | 1.47
22 | B22 | 2.83 | 3.43 | 2.51 | 0.594
23 | B23 | -2.02 | -2.85 | -2.44 | -2.23
24 | B24 | -2.38 | -2.88 | -2.5 | -2.33
25 | B25 | -1.74 | -3.02 | -1.86 | -2.46
26 | B26 | 2.4 | 1.97 | -0.464 | -0.551
27 | B27 | -1.58 | -1.89 | -0.98 | -1.42
28 | B28 | 0.618 | 0.269 | 0.317 | -0.694
